The source made the active and inactive calls. How the source made its calls: active means hit-call score of the fitted dose curve at least 0.9, where 1 is the maximum; inactive means score below 0.9.
Tests used:
[1] = read-out: urokinase plasminogen activator (uPA), PLAU (gene 5328); test: BSK_KF3CT_uPA: BioMAP Diversity Plus: KF3CT Assay for urokinase plasminogen activator (uPA) Biomarker Activity (AID 2283075); settings: primary human keratinocytes with fibroblasts; actives raise or lower the signal
Summary of the method: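 ELISA read-out of uPA 24 h after dosing human skin keratinocytes co-cultured with foreskin fibroblasts. Signal change fitted both ways relative to DMSO; sulforhodamine B on parallel cultures marks overt cytotoxicity.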

[2] = read-out: E-selectin (Homo sapiens) (UniProt P16581); test: BSK_LPS_Eselectin: BioMAP Diversity Plus: LPS Assay for Eselectin Biomarker Activity (AID 2283077); settings: primary human HUVEC with PBMC; actives raise or lower the signal
Summary of the method: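 Human umbilical vein endothelial cells co-cultured with PBMC under LPS stimulation; cell-surface E-selectin measured by ELISA 24 h after dosing. Change in either direction versus DMSO, with SRB total-protein staining in parallel cultures for cytotoxicity.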

[3] = read-out: Interleukin-8 (IL8), CXCL8 (gene 3576); test: BSK_LPS_IL8: BioMAP Diversity Plus: LPS Assay for Interleukin-8 (IL8) Biomarker Activity (AID 2283078); settings: primary human HUVEC with PBMC; actives raise or lower the signal
Summary of the method: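 Human umbilical vein endothelial cells co-cultured with PBMC, LPS-stimulated, exposed to compound for 24 h. IL-8 quantified by ELISA; fitted in both directions against DMSO, with SRB total-protein staining of parallel cultures for cytotoxicity.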

[4] = BSK_LPS_SRB: Viability Assessment in the BioMAP Diversity Plus: LPS Assay (AID 2283079); settings: primary human HUVEC with PBMC;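 further: total protein by sulforhodamine B absorbance as a cytotoxicity measure; measured one day after compound addition; fitted in both directions against DMSO so loss or gain of signal counts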
Summary of the method: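 Co-culture of human umbilical vein endothelial cells and PBMC, read 24 h after dosing. Total protein by 0.1% SRB staining after 10% TCA fixation, absorbance at 560 nm; bidirectional fit against DMSO.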

[5] = read-out: Interleukin-1 alpha (IL1a), IL1A (gene 3552); test: BSK_LPS_IL1a: BioMAP Diversity Plus: LPS Assay for Interleukin-1 alpha (IL1a) Biomarker Activity (AID 2283080); settings: primary human HUVEC with PBMC; actives raise or lower the signal
Summary of the method: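 Human umbilical vein endothelial cells co-cultured with PBMC and stimulated with LPS; IL-1a measured by ELISA 24 h after dosing. Bidirectional fitting against DMSO; cytotoxicity checked by SRB staining in parallel cultures.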

[6] = read-out: Monocyte Chemoattractant Protein-1 (MCP1), CCL2 (gene 6347); test: BSK_LPS_MCP1: BioMAP Diversity Plus: LPS Assay for Monocyte Chemoattractant Protein-1 (MCP1) Biomarker Activity (AID 2283081); settings: primary human HUVEC with PBMC; actives raise or lower the signal
Summary of the method: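 Human umbilical vein endothelial cells co-cultured with PBMC, LPS-stimulated; secreted MCP-1 measured by ELISA 24 h after compound addition. Bidirectional curve fitting against DMSO baseline; SRB total-protein staining in parallel cultures for cytotoxicity.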

[7] = BSK_LPS_PGE2: BioMAP Diversity Plus: LPS Assay for Prostaglandin E2 (PGE2) Biomarker Activity (AID 2283082); settings: primary human HUVEC with PBMC; actives raise or lower the signal
Summary of the method: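 PGE2 release measured by ELISA in an LPS-activated co-culture of human umbilical vein endothelial cells and peripheral blood mononuclear cells, read at 24 h post-dosing. DMSO served as baseline for bidirectional curve fitting.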

[8] = read-out: Macrophage colony-stimulating factor (MCSF), CSF1 (gene 1435); test: BSK_LPS_MCSF: BioMAP Diversity Plus: LPS Assay for Macrophage colony-stimulating factor (MCSF) Biomarker Activity (AID 2283083); settings: primary human HUVEC with PBMC; actives raise or lower the signal
Summary of the method: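 HUVEC–PBMC co-culture, M-CSF measured by ELISA 24 h after chemical dosing. Fitted in both directions relative to DMSO as negative control; overt cytotoxicity assessed by SRB total-protein staining in parallel cultures.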

[9] = read-out: Tissue Factor, F3 (gene 2152); test: BSK_LPS_TissueFactor: BioMAP Diversity Plus: LPS Assay for Tissue Factor Biomarker Activity (AID 2283084); settings: primary human HUVEC with PBMC; actives raise or lower the signal
Summary of the method: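 Human umbilical vein endothelial cells co-cultured with PBMC were dosed with compound. Cell-surface CD142 was measured by ELISA 24 h later. Activity was fitted bidirectionally against DMSO, with SRB total-protein staining in parallel cultures for cytotoxicity.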

[10] = read-out: Tumor necrosis factor (Homo sapiens) (UniProt P01375); test: BSK_LPS_TNFa: BioMAP Diversity Plus: LPS Assay for Tumour Necrosis Factor alpha (TNFa) Biomarker Activity (AID 2283085); settings: primary human HUVEC with PBMC; actives raise or lower the signal
Summary of the method: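 TNFa was quantified by ELISA in LPS-activated co-cultures of human endothelial cells and PBMC, 24 h post-dosing. Both increases and decreases versus DMSO were fitted.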

[11] = read-out: Vascular cell adhesion molecule 1 (VCAM1), VCAM1 (gene 7412); test: BSK_LPS_VCAM1: BioMAP Diversity Plus: LPS Assay for Vascular cell adhesion molecule 1 (VCAM1) Biomarker Activity (AID 2283086); settings: primary human HUVEC with PBMC; actives raise or lower the signal
Summary of the method: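 VCAM-1 quantified by ELISA in an LPS-activated co-culture of human endothelial cells and peripheral blood mononuclear cells, read 24 h post-treatment. Fitted in both directions versus DMSO; parallel SRB staining flags overt cytotoxicity.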

CD38, CD38 (gene 952) = test: BSK_SAg_CD38: BioMAP Diversity Plus: SAg Assay for CD38 Biomarker Activity (AID 2283087); settings: primary human HUVEC with PBMC; actives raise or lower the signal
Summary of the method: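 CD38 quantified by ELISA (fluorescence) in a superantigen-activated endothelial cell–PBMC co-culture at 24 h post-dose. Activity fitted in both directions relative to DMSO; parallel SRB and Alamar Blue cytotoxicity read-outs.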

CD40, CD40 (gene 958) [12] = test: BSK_SAg_CD40: BioMAP Diversity Plus: SAg Assay for CD40 Biomarker Activity (AID 2283088); settings: primary human HUVEC with PBMC; actives raise or lower the signal
Summary of the method: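 HUVEC plus PBMC co-culture, superantigen-activated, with CD40 read by ELISA 24 h after dosing. Curves fitted in both directions against DMSO. Overt cytotoxicity checked by parallel SRB total-protein staining.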

CD69, CD69 (gene 969) = test: BSK_SAg_CD69: BioMAP Diversity Plus: SAg Assay for CD69 Biomarker Activity (AID 2283089); settings: primary human HUVEC with PBMC; actives raise or lower the signal
Summary of the method: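 Primary human vascular co-culture (umbilical vein endothelium with peripheral blood mononuclear cells) exposed to test chemical for 24 h. CD69 levels quantified by fluorescence ELISA; DMSO served as negative control for bidirectional fitting.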

[13] = read-out: Monocyte Chemoattractant Protein-1 (MCP1), CCL2 (gene 6347); test: BSK_SAg_MCP1: BioMAP Diversity Plus: SAg Assay for Monocyte Chemoattractant Protein-1 (MCP1) Biomarker Activity (AID 2283090); settings: primary human HUVEC with PBMC; actives raise or lower the signal
Summary of the method: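 Values derive from bidirectional fitting of ELISA-measured MCP1 against DMSO controls. Readings were taken 24 h after dosing human vascular endothelial cells co-cultured with peripheral blood mononuclear cells under superantigen stimulation.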

[14] = read-out: E-selectin (Homo sapiens) (UniProt P16581); test: BSK_SAg_Eselectin: BioMAP Diversity Plus: SAg Assay for Eselectin Biomarker Activity (AID 2283091); settings: primary human HUVEC with PBMC; actives raise or lower the signal
Summary of the method: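 Human umbilical vein endothelial cells co-cultured with peripheral blood mononuclear cells, SAg system. E-selectin is measured by ELISA 24 h after dosing and fitted bidirectionally against DMSO. Cytotoxicity is checked by SRB staining of parallel cultures.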

[15] = read-out: Monokine induced gamma interferon (MIG), CXCL9 (gene 4283); test: BSK_SAg_MIG: BioMAP Diversity Plus: SAg Assay for Monokine induced gamma interferon (MIG) Biomarker Activity (AID 2283092); settings: primary human HUVEC with PBMC; actives raise or lower the signal
Summary of the method: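 Endothelial cells and PBMC were co-cultured, exposed to test chemicals, and sampled 24 h later. MIG was measured by ELISA, and responses were fitted in both directions relative to DMSO.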

[16] = BSK_SAg_PBMCCytotoxicity: PBMC Cytotoxicity Assessment in the BioMAP Diversity Plus: SAg Assay (AID 2283093); settings: primary human HUVEC with PBMC;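 further: PBMC viability measured as Alamar Blue reduction fluorescence at 546/580 nm; fitted both ways against DMSO so a hit may be loss or gain of signal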
Summary of the method: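 Alamar Blue reduction (6 h, ex/em 546/580 nm) read after 90 h culture of PBMC pre-dosed 1 h then stimulated with SEB plus TSST-1, 20 ng/mL each. Gain or loss of signal fitted relative to DMSO.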

[17] = read-out: Interleukin-8 (IL8), CXCL8 (gene 3576); test: BSK_SAg_IL8: BioMAP Diversity Plus: SAg Assay for Interleukin-8 (IL8) Biomarker Activity (AID 2283094); settings: primary human HUVEC with PBMC; actives raise or lower the signal
Summary of the method: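 ELISA readout of IL-8 from a superantigen-activated endothelial/PBMC primary human co-culture, taken 24 h post-dosing and fitted in both directions against DMSO; parallel SRB total-protein staining flags overt cytotoxicity.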

CD40, CD40 (gene 958) [18] = test: BSK_LPS_CD40: BioMAP Diversity Plus: LPS Assay for CD40 Biomarker Activity (AID 2283076); settings: primary human HUVEC with PBMC; actives raise or lower the signal
Summary of the method: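 HUVEC plus PBMC co-culture stimulated with LPS; CD40 quantified by ELISA 24 h after compound dosing. Fitting was bidirectional relative to DMSO. SRB staining of parallel cultures flagged overt cytotoxicity.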

E-selectin (Homo sapiens), sequence (P16581 whole entry, looked up): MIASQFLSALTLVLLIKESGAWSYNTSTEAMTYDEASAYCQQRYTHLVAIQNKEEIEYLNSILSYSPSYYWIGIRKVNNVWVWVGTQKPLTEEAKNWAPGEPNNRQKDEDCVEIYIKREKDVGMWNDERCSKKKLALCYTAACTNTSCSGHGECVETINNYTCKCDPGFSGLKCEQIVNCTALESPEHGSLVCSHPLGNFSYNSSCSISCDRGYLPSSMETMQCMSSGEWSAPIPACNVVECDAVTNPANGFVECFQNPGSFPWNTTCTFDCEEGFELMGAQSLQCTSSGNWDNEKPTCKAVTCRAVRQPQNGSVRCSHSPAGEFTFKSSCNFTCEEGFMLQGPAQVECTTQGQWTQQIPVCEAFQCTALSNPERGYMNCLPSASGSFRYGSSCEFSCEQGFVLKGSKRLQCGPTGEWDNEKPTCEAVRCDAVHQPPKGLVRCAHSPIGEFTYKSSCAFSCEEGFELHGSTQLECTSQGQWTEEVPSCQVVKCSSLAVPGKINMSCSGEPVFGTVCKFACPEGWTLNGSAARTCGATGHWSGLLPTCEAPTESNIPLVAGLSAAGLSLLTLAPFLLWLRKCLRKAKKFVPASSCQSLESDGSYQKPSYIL
Tumor necrosis factor (Homo sapiens), sequence (P01375 whole entry, looked up): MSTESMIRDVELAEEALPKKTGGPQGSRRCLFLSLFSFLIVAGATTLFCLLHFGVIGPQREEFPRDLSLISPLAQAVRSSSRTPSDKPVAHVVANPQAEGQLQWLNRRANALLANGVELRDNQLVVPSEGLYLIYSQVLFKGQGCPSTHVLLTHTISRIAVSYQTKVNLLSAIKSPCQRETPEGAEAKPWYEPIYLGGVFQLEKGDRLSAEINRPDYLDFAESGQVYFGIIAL

O=c1[nH]c2ccc(S(=O)CCN3CCC(Cc4ccc(F)cc4)CC3)cc2o1 (configuration not stated)
outcome [1]: inactive
outcome [2]: inactive
outcome [3]: inactive
outcome [4]: inactive
outcome [5]: inactive
outcome [6]: inactive
outcome [7]: inactive
outcome [8]: inactive
outcome [9]: inactive
outcome [10]: inactive
outcome [11]: inactive
outcome (CD38, CD38 (gene 952)): inactive
outcome (CD40, CD40 (gene 958) [12]): inactive
outcome (CD69, CD69 (gene 969)): inactive
outcome [13]: inactive
outcome [14]: inactive
outcome [15]: inactive
outcome [16]: inactive
outcome [17]: inactive

CN(C)c1ccc(N=NS(=O)(=O)O)cc1
outcome [1]: inactive
outcome (CD40, CD40 (gene 958) [18]): inactive
outcome [2]: inactive
outcome [3]: inactive
outcome [4]: inactive
outcome [5]: inactive
outcome [6]: inactive
outcome [7]: inactive
outcome [8]: inactive
AC50 [9]: 5.8 µM (active)
outcome [10]: inactive
AC50 [11]: 10.4 µM (active)
outcome (CD40, CD40 (gene 958) [12]): inactive
outcome (CD69, CD69 (gene 969)): inactive
outcome [13]: inactive
outcome [14]: inactive
outcome [15]: inactive
outcome [17]: inactive

CCCCCCCCCCCCc1ccccc1
outcome [1]: inactive
AC50 (CD40, CD40 (gene 958) [18]): 30.7 µM (active)
outcome [2]: inactive
outcome [3]: inactive
outcome [4]: inactive
outcome [5]: inactive
outcome [6]: inactive
outcome [7]: inactive
outcome [8]: inactive
outcome [9]: inactive
outcome [10]: inactive
outcome [11]: inactive
AC50 (CD40, CD40 (gene 958) [12]): 31.8 µM (active)
outcome (CD69, CD69 (gene 969)): inactive
outcome [13]: inactive
outcome [14]: inactive
outcome [15]: inactive
outcome [17]: inactive

O=C1CCCCCN1
outcome [1]: inactive
outcome (CD40, CD40 (gene 958) [18]): inactive
outcome [2]: inactive
outcome [3]: inactive
outcome [4]: inactive
outcome [5]: inactive
outcome [6]: inactive
outcome [7]: inactive
outcome [8]: inactive
outcome [9]: inactive
outcome [10]: inactive
outcome [11]: inactive
outcome (CD40, CD40 (gene 958) [12]): inactive
outcome (CD69, CD69 (gene 969)): inactive
outcome [13]: inactive
outcome [14]: inactive
outcome [15]: inactive
outcome [17]: inactive

CC(=O)OCCC(C)C
outcome [1]: inactive
outcome [2]: inactive
outcome [3]: inactive
outcome [4]: inactive
outcome [5]: inactive
outcome [6]: inactive
outcome [7]: inactive
outcome [8]: inactive
outcome [9]: inactive
outcome [10]: inactive
outcome [11]: inactive
outcome (CD38, CD38 (gene 952)): inactive
outcome (CD40, CD40 (gene 958) [12]): inactive
outcome (CD69, CD69 (gene 969)): inactive
outcome [13]: inactive
outcome [14]: inactive
outcome [15]: inactive
outcome [16]: inactive
outcome [17]: inactive

— PubChem BioAssay (EPA / NIEHS)
